Results on 14 molecules are retold here after PubChem BioAssay.

SMILES strings stand for the structures.

The test system of assay [1] is Human papillomavirus type 1a protein E7 (residues 44-93). In words: HPV1a E7 fragment binders on microarrays, primary screen, biochemical, small-molecule microarray, residues 44-93, 635 nm fluorescence (AID 1108).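 Note: E7 fragment applied at 1 µg/mL in TBST for 1 h at 4 C; score combines spot fluorescence with its signal to noise ratio.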 The following applies: small-molecule microarray binding, fluorescence 635 nm; higher = more signal.
The nature of assay [2]: modulators of HCV replicon luciferase signal, primary screen, HCV replication inhibitor project, Huh7 cells, luciferase reporter (AID 1109).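 Note: huh7 hepatoma cells harbouring a luciferase neomycin HCV replicon reporter; luciferase luminescence as measure of HCV replicon replication; test concentration not given here.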 The following applies: 48 h, higher = more signal. In general terms: A replicon is a self-replicating genome or part of one, used to study replication in cells.
The target of assay [3] is Left-right determination factor 2 (Homo sapiens) (UniProt O00292). In words: LEFTY2 binders on small-molecule microarrays, primary screen, biochemical, small-molecule microarray, 635 nm fluorescence scan (AID 1110). The following applies: LEFTY2 binding, higher = more signal.
Chain of Left-right determination factor 2 (Homo sapiens) (O00292 whole entry, looked up): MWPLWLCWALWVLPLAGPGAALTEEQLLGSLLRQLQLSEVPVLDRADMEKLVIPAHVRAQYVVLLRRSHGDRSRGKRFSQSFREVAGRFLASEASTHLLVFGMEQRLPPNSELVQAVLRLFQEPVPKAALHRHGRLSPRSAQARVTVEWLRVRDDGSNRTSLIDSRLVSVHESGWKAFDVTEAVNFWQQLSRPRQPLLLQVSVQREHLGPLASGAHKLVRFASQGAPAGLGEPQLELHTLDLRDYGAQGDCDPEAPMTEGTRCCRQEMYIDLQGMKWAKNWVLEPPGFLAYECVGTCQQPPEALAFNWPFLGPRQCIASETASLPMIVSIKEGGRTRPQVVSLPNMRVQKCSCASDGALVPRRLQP
Assay [4] has as its target Calmodulin-1 (Homo sapiens) (UniProt P0DP23). The assay is described as follows: CALM1 binders on microarrays, EGTA buffer, profiling panel, biochemical, small-molecule microarray, Cy5-labelled CALM1 (AID 1111).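 Note: labelled calmodulin applied in Tris saline Tween buffer holding calcium plus EGTA and DTT.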 The following applies: Cy5-CALM1 binding fluorescence, higher = more signal.
For assay [5] the target is unchanged. In words: calcium-bound CALM1 binders on microarrays, profiling panel, artefact control for SMM control-protein annotation, biochemical, small-molecule microarray, Cy5-labelled CALM1, plus calcium (AID 1112).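 Note: score merges spot fluorescence with signal to noise from triplicate slides.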 The following applies: Cy5-CALM1 binding fluorescence, higher = more signal.
The nature of assay [6]: small-molecule microarray binders of probe aWnt5a, primary screen, biochemical, biotinylated probe, 635/667 nm fluorescence (AID 1113).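 Note: score merges 667 nm fluorescence intensity with signal-to-noise per printed feature.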 The following applies: higher = more signal.
A short description of assay [7]: small-molecule microarray binders of probe aShh, primary screen, biochemical, biotinylated probe, 635/667 nm fluorescence (AID 1114).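 Note: probe is biotin-labelled aShh protein from a stem cell growth factor screen; measures binding of labelled protein to compounds printed on the slide; score merges feature fluorescence at 667 nm with signal-to-noise.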 The following applies: higher = more signal.
A short description of assay [8]: small-molecule microarray binders of probe aNog, primary screen, biochemical, biotinylated probe, 635/667 nm fluorescence (AID 1115).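 Note: probe is biotinylated aNog protein used at 0.15 µg/mL for 1 h at 4 C; z-score combines 667 nm fluorescence of each spot with its signal to noise.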 The following applies: higher = more signal.
Assay [9] has as its target Torsin-1A-interacting protein 1 (Homo sapiens) (UniProt Q5JTV8). The assay is described as follows: LAP1 binders from COS7 cell lysate, primary screen, small-molecule microarray, 635/667 nm fluorescence (AID 1116). The conditions noted are these: COS7-hLAP1 lysate binding, 635 nm fluorescence, higher = more signal.
In assay [10] the target is Alpha-bungarotoxin (Bungarus multicinctus) (UniProt P60615). In words: alpha-bungarotoxin binders on microarray, profiling panel, artefact control for SMM control protein annotation, biochemical, small-molecule microarray, Alexa647 label, 635/667 nm fluorescence (AID 1117). The conditions noted are these: alpha-BTX-A647 binding fluorescence, higher = more signal.
Chain of Alpha-bungarotoxin (Bungarus multicinctus) (P60615 whole entry, looked up): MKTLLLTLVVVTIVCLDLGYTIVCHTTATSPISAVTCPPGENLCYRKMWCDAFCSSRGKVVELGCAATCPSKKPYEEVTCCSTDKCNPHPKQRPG

Chain of Torsin-1A-interacting protein 1 (Homo sapiens) (Q5JTV8 whole entry, looked up): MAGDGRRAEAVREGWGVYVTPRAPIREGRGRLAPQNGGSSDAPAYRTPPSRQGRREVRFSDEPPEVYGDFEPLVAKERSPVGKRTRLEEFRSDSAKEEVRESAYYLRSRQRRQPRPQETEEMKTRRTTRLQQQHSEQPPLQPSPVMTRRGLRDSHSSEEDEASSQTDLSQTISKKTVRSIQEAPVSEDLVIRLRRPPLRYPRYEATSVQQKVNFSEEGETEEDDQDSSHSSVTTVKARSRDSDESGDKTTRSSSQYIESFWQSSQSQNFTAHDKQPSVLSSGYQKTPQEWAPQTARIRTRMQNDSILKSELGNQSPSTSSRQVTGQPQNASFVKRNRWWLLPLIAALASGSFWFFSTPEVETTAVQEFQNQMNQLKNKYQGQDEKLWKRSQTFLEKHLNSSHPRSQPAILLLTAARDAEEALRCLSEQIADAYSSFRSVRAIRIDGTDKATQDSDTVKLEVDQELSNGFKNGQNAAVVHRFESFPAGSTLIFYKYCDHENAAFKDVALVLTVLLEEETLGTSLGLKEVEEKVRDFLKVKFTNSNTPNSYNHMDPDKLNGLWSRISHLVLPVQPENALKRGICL

On to `O=C1OCC=C[C@H]2OC34C=CCN(Cc5ccccc5)C(=O)[C@H]3N(CCCCCO)C(=O)[C@@H]4[C@@H]12` (stereo not given in full), for which the composite z-score in assay [1] is -0.646; in [3], -1.84; in assay [4], -0.398; in assay [5] it was 1.08; in [6], -0.169; in [7], -0.138. Besides, the composite z-score in assay [8] was 0.161; in assay [9], -0.328; in assay [10] it was -1.52. Besides, in [2], the z-score was -0.615.

With `Cc1ccc(S[C@]2(C(=O)NCCN3CCOCC3)CC(=O)N(C3Cc4ccccc4C3)[C@@H]2c2ccc(CO)cc2I)cc1`, the composite z-score in assay [1] is 0.0913; in assay [3], -1.71; in [4], -0.0071; in [5] it was -0.0474; in assay [6] it was 0.0718; in assay [7], -0.0553. Moreover, the composite z-score in assay [8] was 0.79; in assay [9], 0.0697; in assay [10] it was 1.74. In assay [2], this molecule displayed a z-score of -1.69.

As to `O=C1c2ccccc2[C@](Cc2ccccc2I)(C(=O)NCC(F)(F)F)[C@H](c2ccc(CO)cc2)N1Cc1ccccc1C(F)(F)F`, the composite z-score in assay [1] was 0.517; in assay [3] it was 0.13; in assay [4] it was 1.47; in assay [5], 0.296; in [6], -0.149; in [7], 0.164. Besides, the composite z-score was -0.0101 in [8], 0.857 in assay [9] and 0.449 in assay [10]. Moreover, the z-score in assay [2] was -0.326.

In the case of `C=CCC(OC(C)=O)[C@@H]1[C@@H](N(Cc2ccc(-c3ccccc3)cc2)C(=O)c2ccc(-c3ccccc3)cc2)c2cc(OCCCO)ccc2N1C(=O)Cc1ccc(OC)cc1` (stereo not given in full), the composite z-score in assay [1] amounted to 0.273; in assay [3], 0.241; in [4], 0.165; in assay [5] it was 0.229; in assay [6], 0.164; in assay [7], 0.011. Moreover, the composite z-score in assay [8] was 0.0921; in [9] it was -0.209; in assay [10], 0.265. Moreover, in assay [2], the z-score was -1.57.

Regarding `CCOC(=O)C[C@H]1[C@H](OC(=O)c2ccccc2-c2ccccc2)[C@@H](NC(=O)C2CCCCC2)c2cc(OCCCO)ccc2N1C(=O)c1ccccc1`, the composite z-score in assay [1] was 0.0771; in [3] it was 1.13; in [4] it was -0.0784; in assay [5], -0.083; in [6] it was -0.213; in assay [7], -0.283. The composite z-score is -0.0502 in assay [8], 0.584 in assay [9] and 0.148 in assay [10]. This molecule displayed a z-score in assay [2] of -1.4.

`CC(C)N1CC=CC23O[C@@H]4/C=C\CCCOC(=O)C4[C@H]2C(=O)N(CCCCCO)[C@@H]3C1=O` (stereo not given in full): the composite z-score in assay [1] is -1.46; in [3], -1.86; in assay [4], -2.24; in assay [5], -0.226; in assay [6] it was -0.176; in [7], -0.179. Further, the values for the composite z-score in [8], in assay [9] and in assay [10] were 0.0403, -1.04 and -2.08, respectively. The same molecule displayed a z-score in assay [2] of 0.0844.

With `C=CC[C@@]1(C(=O)NCC(O)CO)N=C(c2ccc(OCCCO)cc2)O[C@@H]1c1ccccc1CN=[N+]=[N-]` (stereo not given in full), the composite z-score in [1] was 1.43; in assay [3], -1.44; in [4], 0.778; in [5], -0.0262; in [6], -0.119; in [7], 0.261. Besides, the composite z-score in assay [8] was found to be 0.824; in [9] it was 2.6; in [10], 0.0177. In addition, the z-score in assay [2] was -1.11.

As for `COCCOC(=O)N1C(=O)[C@@]2(c3cc(C#CCCO)ccc31)[C@H](C(=O)N1CCCCCCC1)[C@H]1C(=O)O[C@H](c3ccccc3)[C@H](c3ccccc3)N1[C@@H]2c1ccc(O)cc1`, the composite z-score in assay [1] came to 1.02; in assay [3] it was 0.383; in assay [4], 2.14; in assay [5] it was 0.719; in [6], 0.0775; in [7] it was 0.814. The values for the composite z-score in assay [8], in assay [9] and in assay [10] were 0.916, 2.56 and 1.45, respectively. Further, the z-score in [2] is -1.18.

Turning to `CO[C@H]1COC(=O)[C@@H](C)NC(=O)CC=C[C@@H](C)[C@H](OC)COC(=O)CC=C[C@@H]1C`, the composite z-score is -0.0307 in assay [1]; 1.39 in assay [3]; -1.88 in [4]; -2.99 in [5]; -0.202 in [6]; -0.153 in assay [7]. For the same molecule, the composite z-score was -0.559 in assay [8], -0.0099 in assay [9] and -1.47 in assay [10]. The molecule further returned a z-score in assay [2] of -0.355.

For `CC(=O)NCCCC[C@@H]1NC(=O)[C@@H]2C[C@H](C(=O)NCCCCCCN(C)C)[C@H](c3ccc(O)cc3)N2C1=O`, the composite z-score was -0.0336 in [1]; 0.73 in [3]; -0.158 in assay [4]; -1.14 in assay [5]; -0.201 in assay [6]; 0.0712 in [7]. The composite z-score in assay [8] worked out at 1.01; in [9] it was 1.84; in [10], 1.65. In addition, the z-score in assay [2] came to 1.08.

Regarding `CC(C)N1CC=CC23O[C@@H]4/C=C\CCCOC(=O)C4[C@H]2C(=O)N(CCO)[C@@H]3C1=O` (stereo not given in full), the composite z-score in assay [1] was -0.526; in [3] it was -0.999; in assay [4] it was -0.428; in assay [5], -0.793; in [6], -0.188; in assay [7] it was -0.0769. Further, the composite z-score in [8] is -0.0624; in assay [9], 2.9; in assay [10] it was -0.493. This molecule returned a z-score in assay [2] of -0.648.

Turning to `C#CCCCON=C1C[C@@H](O)[C@@H](O)[C@@H]2[C@@H]3C(=O)N(Cc4ccc5c(c4)OCO5)C(=O)[C@@H]3CC[C@@H]12`, the composite z-score in assay [1] is 0.449; in [3] it was 0.448; in [4], 0.127; in assay [5], -0.19; in assay [6], -0.096; in assay [7], 0.147. Moreover, the composite z-score in assay [8] was 0.0136; in [9], -0.0849; in [10], 1.4. The molecule also registered a z-score in assay [2] of 0.0713.

Regarding `C[C@H]1COC(=O)[C@H](Cc2ccccc2)NC(=O)[C@@H](C)COC(=O)[C@H](Cc2ccccc2)NC1=O`, the composite z-score in [1] is 0.844; in assay [3] it was 0.597; in assay [4], 0.359; in [5], -0.589; in [6] it was -0.236; in [7], 0.0711. In addition, the figures for the composite z-score in assay [8], in assay [9] and in [10] were -0.0026, 1 and 0.856, respectively. Moreover, in [2], the z-score was -0.0223.

Take `COc1cc([C@@H]2N[C@H](C(=O)O)Cc3c2[nH]c2ccccc32)cc(OC)c1OC`: the composite z-score is 0.297 in assay [1]; 0.649 in assay [3]; -0.0344 in assay [4]; -0.494 in assay [5]; -0.0328 in [6]; -0.221 in assay [7]. Besides, the composite z-score in assay [8] came to 0.0374; in assay [9] it was 0.0517; in [10], 0.441. In assay [2], this molecule displayed a z-score of -0.0056.
